In PubChem BioAssay AID1159580 (chemical genetic matrix, 2015):
“And” between values parts separate entries of the source, which are not always exact repeats. Equal values may be shown once. The whole screen tested about 5,500 compounds, of which about 2,000 (36%) were called active. Inconclusive results (about 18%) are left out. Cut-off read from the data, not from the text of the source: active = normalized growth mostly below about 0.91 (no sharp cut-off); inconclusive = no clear call, values can overlap the other calls; inactive = mostly above about 0.92. Some of the results follow.

Assay: chemical genetic growth profiling, strain panel (AID 1159580);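 note: tested at 20 µM; growth read once vehicle control cultures reached saturation at 30 °C; 1 = growth at the plate median or of vehicle wells; lower values mean less growth of the strain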
Conditions: growth OD
[1] = S. cerevisiae deletion strains, locus YGR078C, strain PAC10, active compounds read low
[2] = S. cerevisiae deletion strains, locus YGR229C, strain SMI1, active compounds read low
[3] = S. cerevisiae deletion strains, locus YMR307W, strain GAS1, active compounds read low
[4] = S. cerevisiae deletion strains, locus YNL128W, strain TEP1, active compounds read low
[5] = S. cerevisiae deletion strains, locus YPL055C, strain LGE1, active compounds read low

Measured: normalized growth

Cc1ccc(C(=O)C(C)CN2CCCCC2)cc1 (stereo unspecified)
inactive: S. cerevisiae deletion strains, locus YBR021W, strain FUR4, active compounds read low 1 | S. cerevisiae deletion strains, locus YBR229C, strain ROT2, active compounds read low 1.01 | S. cerevisiae deletion strains, locus YCL029C, strain bik1, active compounds read low 1.02 | S. cerevisiae deletion strains, locus YDL035C, strain GPR1, active compounds read low 1.01 | S. cerevisiae deletion strains, locus YDL074C, strain BRE1, active compounds read low 1.01 | S. cerevisiae deletion strains, locus YDL101C, strain DUN1, active compounds read low 1.01 | S. cerevisiae deletion strains, locus YDL134C, strain PPH21, active compounds read low 1.02 | S. cerevisiae deletion strains, locus YDL185W, strain tfp1, active compounds read low 1.02 | S. cerevisiae deletion strains, locus YDL192W, strain arf1, active compounds read low 1.02 | S. cerevisiae deletion strains, locus YDR101C, strain arx1, active compounds read low 0.998 | S. cerevisiae deletion strains, locus YDR150W, strain NUM1, active compounds read low 1 | S. cerevisiae deletion strains, locus YDR162C, strain NBP2, active compounds read low 1.01 | S. cerevisiae deletion strains, locus YDR318W, strain mcm21, active compounds read low 1.02 | S. cerevisiae deletion strains, locus YDR388W, active compounds read low 1.02 | S. cerevisiae deletion strains, locus YDR502C, strain sam2, active compounds read low 1.01 | S. cerevisiae deletion strains, locus YEL061C, strain CIN8, active compounds read low 1.01 | S. cerevisiae deletion strains, locus YER110C, active compounds read low 1.01 | S. cerevisiae deletion strains, locus YER155C, strain BEM2, active compounds read low 1.01 | S. cerevisiae deletion strains, locus YER167W, strain BCK2, active compounds read low 1.02 | S. cerevisiae deletion strains, locus YGL078C, strain dbp3, active compounds read low 1.01 | S. cerevisiae deletion strains, locus YGL086W, strain mad1, active compounds read low 1.03 | S. cerevisiae deletion strains, locus YGL248W, strain PDE1, active compounds read low 1.01 | [1] 1 | S. cerevisiae deletion strains, locus YGR135W, strain pre9, active compounds read low 1 | [2] 0.983 | S. cerevisiae deletion strains, locus YGR252W, strain gcn5, active compounds read low 0.987 | S. cerevisiae deletion strains, locus YHR030C, strain SLT2, active compounds read low 1.01 and 0.991 | S. cerevisiae deletion strains, locus YHR079C, strain IRE1 (second series), active compounds read low 1.02 | S. cerevisiae deletion strains, locus YHR079C, strain IRE1, active compounds read low 0.993 | S. cerevisiae deletion strains, locus YHR094C, strain hxt1, active compounds read low 1.01 | S. cerevisiae deletion strains, locus YHR129C, strain ARP1, active compounds read low 1.02 | S. cerevisiae deletion strains, locus YHR200W, strain rpn10, active compounds read low 1.02 | S. cerevisiae deletion strains, locus YIL066C, strain RNR3, active compounds read low 1.01 | S. cerevisiae deletion strains, locus YIL073C, strain SPO22, active compounds read low 0.993 | S. cerevisiae deletion strains, locus YIL125W, strain kgd1, active compounds read low 1.02 | S. cerevisiae deletion strains, locus YIR030C, strain dcg1, active compounds read low 1.01 | S. cerevisiae deletion strains, locus YJL095W, strain BCK1, active compounds read low 0.973 and 0.966 | S. cerevisiae deletion strains, locus YJL134W, strain LCB3, active compounds read low 1.01 | S. cerevisiae deletion strains, locus YJL168C, strain set2, active compounds read low 1.02 | S. cerevisiae deletion strains, locus YJL187C, strain SWE1 (second series), active compounds read low 1 | S. cerevisiae deletion strains, locus YJR043C, strain POL32, active compounds read low 1.02 | S. cerevisiae deletion strains, locus YJR066W, strain TOR1, active compounds read low 0.907 | S. cerevisiae deletion strains, locus YKL009W, strain mrt4, active compounds read low 1.03 | S. cerevisiae deletion strains, locus YKL068W, active compounds read low 1.01 | S. cerevisiae deletion strains, locus YKL085W, strain MDH1 (second series), active compounds read low 1.03 | S. cerevisiae deletion strains, locus YKL085W, strain MDH1, active compounds read low 1.03 | S. cerevisiae deletion strains, locus YKL190W, strain CNB1, active compounds read low 1.01 | S. cerevisiae deletion strains, locus YKR001C, strain vps1, active compounds read low 1.03 | S. cerevisiae deletion strains, locus YLR039C, strain RIC1, active compounds read low 0.993 | S. cerevisiae deletion strains, locus YLR058C, strain SHM2, active compounds read low 1.02 | S. cerevisiae deletion strains, locus YLR102C, strain apc9, active compounds read low 1.01 | S. cerevisiae deletion strains, locus YLR113W, strain HOG1, active compounds read low 1.01 | S. cerevisiae deletion strains, locus YLR262C, strain YPT6, active compounds read low 1.02 | S. cerevisiae deletion strains, locus YLR268W, strain sec22, active compounds read low 1 | S. cerevisiae deletion strains, locus YLR330W, strain CHS5, active compounds read low 1 | S. cerevisiae deletion strains, locus YLR342W, strain FKS1 (second series), active compounds read low 0.973 | S. cerevisiae deletion strains, locus YLR371W, strain rom2, active compounds read low 1.02 | S. cerevisiae deletion strains, locus YLR418C, strain cdc73, active compounds read low 1.02 | S. cerevisiae deletion strains, locus YML016C, strain PPZ1, active compounds read low 1.01 | S. cerevisiae deletion strains, locus YML032C, strain rad52, active compounds read low 1.01 | S. cerevisiae deletion strains, locus YML124C, strain tub3, active compounds read low 1.01 | S. cerevisiae deletion strains, locus YMR078C, strain ctf18, active compounds read low 1.02 | S. cerevisiae deletion strains, locus YMR223W, strain ubp8, active compounds read low 1.01 | [3] 1.14 | S. cerevisiae deletion strains, locus YNL067W, strain RPL9B, active compounds read low 1.01 | [4] 1.03 | S. cerevisiae deletion strains, locus YNL183C, strain NPR1, active compounds read low 0.899 | S. cerevisiae deletion strains, locus YNL233W, strain BNI4, active compounds read low 0.993 | S. cerevisiae deletion strains, locus YNL250W, strain rad50, active compounds read low 1.01 | S. cerevisiae deletion strains, locus YNL271C, strain bni1, active compounds read low 1.02 | S. cerevisiae deletion strains, locus YNL298W, strain CLA4, active compounds read low 1.03 | S. cerevisiae deletion strains, locus YNL307C, strain MCK1, active compounds read low 1.03 | S. cerevisiae deletion strains, locus YNL322C, strain KRE1, active compounds read low 1.01 | S. cerevisiae deletion strains, locus YNR052C, strain pop2, active compounds read low 1.02 | S. cerevisiae deletion strains, locus YOL006C, strain TOP1, active compounds read low 1 | S. cerevisiae deletion strains, locus YOL012C, strain htz1 0.819 | S. cerevisiae deletion strains, locus YOL147C, strain pex11, active compounds read low 1.01 | S. cerevisiae deletion strains, locus YOR061W, strain CKA2, active compounds read low 1.02 | S. cerevisiae deletion strains, locus YOR069W, strain VPS5, active compounds read low 1 | S. cerevisiae deletion strains, locus YOR136W, strain idh2, active compounds read low 1.02 | S. cerevisiae deletion strains, locus YOR144C, strain elg1, active compounds read low 1.01 | S. cerevisiae deletion strains, locus YOR184W, strain ser1, active compounds read low 1.01 | S. cerevisiae deletion strains, locus YOR231W, strain MKK1, active compounds read low 0.984 | S. cerevisiae deletion strains, locus YOR316C, strain cot1, active compounds read low 1.02 | [5] 1.03 | S. cerevisiae deletion strains, locus YPL256C, strain CLN2, active compounds read low 0.976 | S. cerevisiae deletion strains, locus YPR119W, strain clb2, active compounds read low 1.02 | S. cerevisiae deletion strains, locus YPR141C, strain kar3, active compounds read low 1.02 | S. cerevisiae deletion strains, locus YPR163C, strain tif3, active compounds read low 1.03 | S. cerevisiae deletion strains, locus YPR167C, strain met16, active compounds read low 1.02 | S. cerevisiae deletion strains, strain wtn01, active compounds read low 1.01 | S. cerevisiae strains, strain wild type, active compounds read low 1.01

O=C(OCCN1CCCCC1)c1c[nH]c2ccccc12
inactive: S. cerevisiae deletion strains, locus YAL040C, strain CLN3, active compounds read low 1 | S. cerevisiae deletion strains, locus YCL061C, strain MRC1 (second series), active compounds read low 1.01 | S. cerevisiae deletion strains, locus YDR363W, strain ESC2, active compounds read low 0.997 | S. cerevisiae deletion strains, locus YER002W, strain NOP16, active compounds read low 1.02 | [1] 1.02 | [2] 0.999 | S. cerevisiae deletion strains, locus YMR263W, strain SAP30, active compounds read low 0.999 | [3] 1.01 | [4] 1.01 | S. cerevisiae deletion strains, locus YNL175C, strain NOP13, active compounds read low 1.01 | S. cerevisiae deletion strains, locus YNL197C, strain WHI3, active compounds read low 1 | S. cerevisiae deletion strains, locus YNL224C, strain SQS1, active compounds read low 0.994 | S. cerevisiae deletion strains, locus YOR083W, strain WHI5 (second series), active compounds read low 1 | [5] 0.997
